Potency data for 18 molecules are collected here from PubChem BioAssay (NCATS).

Records with an inconclusive call do not appear. Entries that show only a call come without a potency. The source made the active and inactive calls. Calls come from the whole dose curve.

The assay is described as follows: Cytotoxicity counterscreen for inhibitors of SARS-CoV-2 cell entry (AID 1645845). Note: nearly all actives have a fitted effect of over 50% in size. Conditions: cell viability (SARS-CoV-2 entry assay cells); series mostly up to 57.1 µM. In outline: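 48 h compound treatment (after 1 h preincubation), HEK293-ACE2 cells, 37 C/5% CO2; ATP luminescence endpoint; normalized to cell wells and media blanks.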
Regarding `O=C(CCCN1CCC(O)(c2ccc(Br)cc2)CC1)c1ccc(F)cc1`, the Potency result was “inactive”. On to `O=C1N(c2ccccc2)c2ccccc2C1(Cc1ccncc1)Cc1ccncc1`, for which the Potency entry was “inactive”.

Regarding `CN(C)CCN(Cc1ccccc1)c1ccccn1`, the Potency result is “inactive”. Take `Clc1ccc(Cn2c(CN3CCCC3)nc3ccccc32)cc1`: the Potency entry was “inactive”.

As to `Cc1ccc(Cl)c(OCC(O)CNC(C)(C)C)c1` (stereo not drawn), the Potency entry was “inactive”. Take `Nc1c(NC/C=C\COc2cc(CN3CCCCC3)ccn2)c(=O)c1=O`: the Potency result is “inactive”.

As to `C(=C\c1ccccc1)/CN1CCN(C(c2ccccc2)c2ccccc2)CC1`, the Potency entry was “inactive”. For the molecule `CC(C)C[C@@H]1[C@H](c2ccccc2)OC(=O)N1CCCN1CCCCCC1`, the Potency entry was “inactive”. To `CCCOC(C(=O)OC1CCN(C)CC1)(c1ccccc1)c1ccccc1` belongs “inactive”. Turning to `O=C(O)c1ccccc1Nc1cc(Cl)ccc1C(=O)O`, the Potency entry was “inactive”. `Oc1cccc(-c2c3nc(c(-c4cccc(O)c4)c4ccc([nH]4)c(-c4cccc(O)c4)c4nc(c(-c5cccc(O)c5)c5ccc2[nH]5)CC4)C=C3)c1`: the Potency entry was “inactive”. Next, `Cn1cc(C(=O)[C@@H]2CCc3nc[nH]c3C2)c2ccccc21`: “inactive”.

For the molecule `Cc1ncc(CSSCc2cnc(C)c(O)c2CO)c(CO)c1O`, the Potency result was “inactive”. As for `CCCCNc1ccc(C(=O)OCCN(CC)CC)cc1`, the Potency entry is “inactive”. On to `CCCCN(CCCC)CCC(O)c1cc2c(Cl)cc(Cl)cc2c2cc(C(F)(F)F)ccc12` (stereo not drawn), for which the Potency entry was “inactive”. In the case of `COc1cc(N)c(Cl)cc1C(=O)NC1CCN(Cc2ccccc2)CC1`, the Potency result was “inactive”.

`CCN(CC)Cc1nccn1-c1ccc([N+](=O)[O-])cc1C(=O)c1ccccc1Cl`: the Potency entry is “inactive”.

Turning to `Cc1[nH]c(=O)c(C#N)cc1-c1ccc2nccn2c1`, the Potency result was “inactive”.
